Data on 36 compounds can be found in PubChem BioAssay.

In one experiment the target is Fibroblast growth factor 2 (Homo sapiens) (UniProt P09038). The experiment in a line: basic fibroblast growth factor binding to printed compounds – biochemical, small-molecule microarray, 635/667 nm fluorescence, primary screen (AID 1133). The settings on record: FGF2, fluorescence 635/667, higher = more signal.
Sequence of Fibroblast growth factor 2 (Homo sapiens) (P09038 whole entry, looked up): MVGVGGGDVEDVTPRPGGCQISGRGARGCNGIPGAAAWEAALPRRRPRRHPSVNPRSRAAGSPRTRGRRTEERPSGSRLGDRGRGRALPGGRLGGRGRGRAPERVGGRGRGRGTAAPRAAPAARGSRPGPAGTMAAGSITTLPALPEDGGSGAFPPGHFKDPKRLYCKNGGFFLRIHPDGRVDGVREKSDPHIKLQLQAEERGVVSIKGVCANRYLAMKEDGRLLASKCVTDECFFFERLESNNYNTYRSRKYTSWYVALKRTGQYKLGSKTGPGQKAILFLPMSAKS
For `[N-]=[N+]=NCc1ccccc1[C@@H]1OC(c2ccc(OCCCO)cc2)=N[C@]1(CCS(=O)(=O)c1ccccc1)C(=O)NCc1ccccc1`, the composite z-score was determined as 1.37. Same read-out and setting: the value for `O=C1OCC=C[C@H]2OC34C=CCN(CCN5CCOCC5)C(=O)[C@H]3N(CCCO)C(=O)[C@@H]4[C@@H]12` (some centres undefined) was -0.344; that for `CCc1oc(CC[C@@H](CO)NC(=O)NCCn2cc(C3(O)CCCCC3)nn2)c(C(=O)OC)c1C(=O)OC` was 1.13. Still for that read-out and setting: under `COC(=O)[C@@]1(Cc2ccc(F)cc2)[C@H]2c3cc(C(=O)N(C)C)n(Cc4nc5ccccc5[nH]4)c3C[C@H]2CN1C(=O)c1ccccc1` stands -0.634. The same measure, in the same setting: the value for `COc1ccc(CCN2C(=O)[C@@]3(c4ccc([N+](=O)[O-])cc4)CC(=O)N(C4CCCCC4)[C@@H]3c3ccc(CO)cc32)cc1` was 1.4; that for `O=C(O)[C@@]1(CCS(=O)(=O)c2ccccc2)COC(c2ccc(OCCCO)cc2)=N1` was -0.23.

Take `CC(C)C[C@@H]1NC(=O)[C@H]2C[C@@H](C(=O)NCCCCCCN)[C@@H](c3ccc(O)cc3)N2C1=O`: the composite z-score worked out at 0.823.

The compound `CCCC[C@H]1OB(O)C[C@H]2C1=C(COc1ccccc1)C[C@H]1C(=O)N(C)C(=O)[C@H]12` showed a composite z-score of 0.473.

In turn, `O=C1O[C@H](c2ccccc2)[C@H](c2ccccc2)N2[C@H]1[C@@H](C(=O)N1CCN(c3ncccn3)CC1)[C@]1(C(=O)Nc3ccc(C#CC4=CCCCC4)cc31)[C@H]2c1ccc(O)cc1` showed a composite z-score of 0.357. The same measure, in the same setting: under `C#CCN(CC=C(C)C)[C@H](CO)c1ccccc1` stands 0.295. On the same count and under the same terms, the value for `Cc1ccc(S[C@]2(C(=O)NCCN3CCOCC3)CC(=O)N(Cc3ccccc3Cl)[C@@H]2c2ccc(CO)cc2)cc1` was -0.536; that for `O=C1NC(=O)C2C1C=CC(C(O)Cc1ccccc1)N2Nc1ccc(Cl)cc1Cl` (centres undefined) was -0.644; that for `C=CCOC(=O)[C@@H]1[C@H]2C(=O)O[C@H](c3ccccc3)[C@H](c3ccccc3)N2[C@H](c2ccc(OCCOC(=O)[C@@H]3C[C@@H]4C(=O)N5CCC[C@H]5C(=O)N4[C@@H]3c3ccc(O)cc3)cc2)[C@@]12C(=O)Nc1ccc(I)cc12` was 1.2.

Test system in the next experiment: not listed separately
The experiment in a line: JC-1 mitochondrial potential readout, lung cancer cells – cell-based, A549, JC-1 fluorescence, basal, 24 h, 100 nL, profiling panel (AID 1138).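 Further: A549 lung adenocarcinoma cells under basal conditions with no added stimulus; test concentration not given here.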 The settings on record: higher = more signal.
Regarding `C=C(C)C1C(=C)CN([C@H](CO)c2ccccc2)C1=O` (some centres undefined), the z-score was -0.647. Still for that read-out and setting: the value for `COc1ccc(C(O)C2C=CC3C(=O)N(c4ccccc4)C(=O)C3N2Nc2ccccc2F)cc1OCc1ccccc1` (centres undefined) was 0.383; that for `COCCCNC(=O)[C@@]1(Cc2ccccc2)N=C(c2ccc(OCCCO)cc2)O[C@H]1c1ccccc1` was 0.26; that for `CC(C)C(CO)N1C(=O)[C@@H]2[C@H]3C(=O)OCC=C[C@H]3OC23C=CCN(C(C)C)C(=O)[C@@H]13` (some centres undefined) was -0.654. In the case of `[N-]=[N+]=Nc1ccccc1[C@H]1OC(c2ccc(OCCCO)cc2)=N[C@@]1(Cc1ccccc1)C(=O)O`, the z-score is 0.384. Still for that read-out and setting: under `Cc1ccc(S[C@]2(C(=O)NC(C)C)CC(=O)N(Cc3ccccc3Cl)[C@@H]2c2ccc(CO)cc2I)cc1` stands 0.905; under `CN(C)CCCCCCNC(=O)[C@@H]1C[C@@H]2C(=O)N[C@@H](CCCCN)C(=O)N2[C@@H]1c1cccc(OCCO)c1`, 1.08. Same read-out and setting: under `CC(C)(C)OC(=O)CC[C@]12N=C(c3ccc(OCCCO)cc3)O[C@H]1c1ccccc1N(CCS(=O)(=O)c1ccccc1)C2=O` stands 0.95. Same read-out and setting: the value for `COCCn1c(C(=O)N2CCCC2)cc2c1C[C@H]1CN(C(=O)c3ccccc3)[C@@](Cc3ccc(F)cc3)(C(=O)OC)[C@@H]21` was -0.328; that for `CC1CC/C=C\[C@H]2OC34C=CCN(C(C)(C)C)C(=O)[C@H]3N(CCCCCCO)C(=O)[C@@H]4C2C(=O)O1` (some centres undefined) was 0.699; that for `COCCOC(=O)N1C(=O)[C@@]2(c3cc(C#Cc4ccc(OC)cc4)ccc31)[C@H](C(N)=O)[C@H]1C(=O)O[C@H](c3ccccc3)[C@H](c3ccccc3)N1[C@@H]2c1ccccc1OCCO` was -1.47. The compound `O=C1OCCC/C=C\[C@H]2OC34C=CCN(c5ccc6ccccc6c5)C(=O)[C@H]3N(CCCCCCO)C(=O)[C@@H]4C12` (some centres undefined) came in with a z-score of 1.74.

Regarding `COc1ccc([C@H]2C[C@H]3C(Br)=C[C@@H]2C(=O)[C@]32CO2)cc1`, the z-score stood at 0.271.

Consider `COCCOC(=O)N1C(=O)[C@@]2(c3cc(C#CCCO)ccc31)[C@H](c1ccc(OCCO)cc1)N1[C@H](c3ccccc3)[C@H](c3ccccc3)OC(=O)[C@H]1[C@@H]2C(=O)N1CCN(c2ncccn2)CC1`, for which the z-score is -1.04. The same measure, in the same setting: under `Cc1ccc(C(C)CC(O)C2C=CC3C(=O)N(C)C(=O)C3N2NC(=O)OC(C)(C)C)o1` (centres undefined) stands -0.475; under `C=CC[C@@]1(C(=O)N(C)C)N=C(c2ccc(OCCCO)cc2)O[C@@H]1c1ccccc1N=[N+]=[N-]`, 0.857. Same read-out and setting: under `COCCOC(=O)N1C(=O)[C@@]2(c3cc(C#CCCO)ccc31)[C@H](C(=O)Nc1nc3ccccc3s1)[C@H]1C(=O)O[C@H](c3ccccc3)[C@H](c3ccccc3)N1[C@@H]2c1ccc(OCCO)cc1` stands -2.4; under `O=C(c1ccccc1)N1Cc2ccccc2[C@@H]2OC(c3ccc(OCCCO)cc3)=N[C@]2(Cc2ccccc2)C1=O`, -0.411. The same measure, in the same setting: under `NCCCCCNC(=O)[C@@H]1C[C@@H]2C(=O)N[C@@H](Cc3ccccc3)C(=O)N2[C@@H]1c1cccc(OCCO)c1` stands -0.505; under `COc1ccc([C@H]2OC[C@@H]3CC4(CC=CC4)C(=O)N32)cc1`, -0.661. `CN1C(=O)C2C=CC(C(O)Cc3ccccc3)N(Nc3ccccc3)C2C1=O` (centres undefined) registered a z-score of -0.375. The same measure, in the same setting: under `[N-]=[N+]=NCc1ccccc1[C@@H]1OC(c2ccc(OCCCO)cc2)=N[C@]1(Cc1ccccc1N=[N+]=[N-])C(=O)N1CCOCC1` stands 1.28; under `COc1ccc(CCNC(=O)[C@@]2(Sc3ccc(C)cc3)CC(=O)N(C3CCCCC3)[C@@H]2c2ccc(CO)cc2I)cc1`, -0.0279.

In turn, `[N-]=[N+]=NCc1ccccc1[C@@H]1OC(c2ccc(OCCCO)cc2)=N[C@]1(CCS(=O)(=O)c1ccccc1)C(=O)NCc1ccccc1` gave a z-score of -0.338.

Compound `O=C1OCC=C[C@H]2OC34C=CCN(CCN5CCOCC5)C(=O)[C@H]3N(CCCO)C(=O)[C@@H]4[C@@H]12` (some centres undefined) came in with a z-score of -0.798. The same measure, in the same setting: under `CCc1oc(CC[C@@H](CO)NC(=O)NCCn2cc(C3(O)CCCCC3)nn2)c(C(=O)OC)c1C(=O)OC` stands -0.0225. Still for that read-out and setting: under `COC(=O)[C@@]1(Cc2ccc(F)cc2)[C@H]2c3cc(C(=O)N(C)C)n(Cc4nc5ccccc5[nH]4)c3C[C@H]2CN1C(=O)c1ccccc1` stands -0.0117. The same measure, in the same setting: the value for `COc1ccc(CCN2C(=O)[C@@]3(c4ccc([N+](=O)[O-])cc4)CC(=O)N(C4CCCCC4)[C@@H]3c3ccc(CO)cc32)cc1` was -0.552. Consider `O=C(O)[C@@]1(CCS(=O)(=O)c2ccccc2)COC(c2ccc(OCCCO)cc2)=N1`, for which the z-score is -0.487. On to `CC(C)C[C@@H]1NC(=O)[C@H]2C[C@@H](C(=O)NCCCCCCN)[C@@H](c3ccc(O)cc3)N2C1=O`, for which the z-score is -1.06. Same read-out and setting: the value for `CCCC[C@H]1OB(O)C[C@H]2C1=C(COc1ccccc1)C[C@H]1C(=O)N(C)C(=O)[C@H]12` was 0.284; that for `O=C1O[C@H](c2ccccc2)[C@H](c2ccccc2)N2[C@H]1[C@@H](C(=O)N1CCN(c3ncccn3)CC1)[C@]1(C(=O)Nc3ccc(C#CC4=CCCCC4)cc31)[C@H]2c1ccc(O)cc1` was -0.48. The compound `C#CCN(CC=C(C)C)[C@H](CO)c1ccccc1` gave a z-score of -1.47. Still for that read-out and setting: under `Cc1ccc(S[C@]2(C(=O)NCCN3CCOCC3)CC(=O)N(Cc3ccccc3Cl)[C@@H]2c2ccc(CO)cc2)cc1` stands -0.63; under `O=C1NC(=O)C2C1C=CC(C(O)Cc1ccccc1)N2Nc1ccc(Cl)cc1Cl` (centres undefined), 2.92.

The compound `C=CCOC(=O)[C@@H]1[C@H]2C(=O)O[C@H](c3ccccc3)[C@H](c3ccccc3)N2[C@H](c2ccc(OCCOC(=O)[C@@H]3C[C@@H]4C(=O)N5CCC[C@H]5C(=O)N4[C@@H]3c3ccc(O)cc3)cc2)[C@@]12C(=O)Nc1ccc(I)cc12` displayed a z-score of -1.58.
